# According to PubChem BioAssay (NCATS):
# Results filed as inconclusive are left out. Active and inactive are the calls of the source. Unless noted, calls come from the whole dose curve; as a rule, active = well fitted curve in the direction sought with a large enough effect; inconclusive = small, poorly fitted or top-dose-only effect, or another doubt; inactive = no such curve, though single readings can be large; an effect the other way counts as inactive or inconclusive.
# What was measured:
# [1] = biological target: Lysosomal acid glucosylceramidase (Homo sapiens) (UniProt P04062); test: Glucocerebrosidase-p2 (AID 348; in the data active = potency below about 10 µM; note: potency is the fitted concentration of half-maximal effect); settings: purified GBA, blue fluorogenic substrate, 40 min
# Summary of the method: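 Compounds titrated from 0.6 nM upwards against 0.2 nM enzyme in pH 5.9 citric acid/KH2PO4, taurocholate, tween-20; blue fluorogenic substrate 80 uM, 40 min room temperature, stopped and read Ex 365/Em 440 for AC50.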
# [2] = biological target: Cytochrome P450 1A2 (Homo sapiens) (UniProt P05177); test: p450-cyp1a2 (AID 410; calls by dose curve; note: potency is the fitted concentration of half-maximal effect)
# Summary of the method: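 Luminescent readout of luciferin formed from Luciferin-ME by human CYP1A2; data normalized against complete inhibition by 57 uM furafylline. Enzyme 20nM, substrate 100uM at Km, 100mM KPO4 buffer, 60 min reaction at room temperature.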
# [3] = NFAT Signaling Pathway (AID 444; active = well fitted curve in either direction with a large enough effect, not every such curve was filed as active;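 note: carbachol stimulus at about its EC50 of 1 µM final; % is set by controls: 0 for no effect and ±100 for the full control effect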); settings: Jurkat NFAT-bla M1, carbachol, beta-lactamase ratio, 5 h; at 7.69 µM (top of the series)
# Summary of the method: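 Read-out: CCF4 FRET ratio (460 nm/530 nm) after 1 h RT dye loading, used for %activity and AC50 from titration series. Cells: Jurkat NFAT-β-lactamase/M1 line, treated with compound plus 1 uM carbachol for 5 h, 37 °C.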
# [4] = Stat Signaling Pathway (AID 446; active = well fitted curve in either direction with a large enough effect, not every such curve was filed as active;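 note: ME-180 cervical cancer cells given 40 pM IL-6 alongside compound; SIE-controlled beta-lactamase reporter measured as 460/530 nm FRET emission ratio; % is set by controls: 0 for no effect and ±100 for the full control effect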); settings: ME-180 (cervical carcinoma) SIE beta-lactamase reporter, IL-6 stimulated, 5 h; at 7.69 µM (top of the series)
# Summary of the method: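 IL-6/STAT signaling read in ME-180 cells via an SIE beta-lactamase reporter. Stimulus was 40 pM IL-6 (its AC50) for 5 hrs, so both activation and inhibition register.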
# [5] = biological target: Glucocorticoid receptor (Homo sapiens) (UniProt P04150); test: GR-GFP Redistribution (AID 450;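 active = compounds whose dose series gives a full or clear partial fitted curve of increased nuclear translocation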; note: potency is the fitted concentration of half-maximal effect); settings: U2OS GR-GFP nuclear translocation, laser cytometry, 2 h
# [6] = biological target: Glucocorticoid receptor (Homo sapiens) (UniProt P04150); test: GR-EFC Redistribution (AID 451; calls by dose curve; note: potency is the fitted concentration of half-maximal effect); settings: CHO-K1 GR-EFC translocation, beta-gal luminescence, 2 h
# Summary of the method: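 Translocation of GR-ED fusion to nuclear EA restores b-gal, read by luminescence after 1 h room-temperature detection. Engineered CHO-K1 biosensor cells, 1,000/well, exposed 2 h at 37 C to titrations up to 46 uM final.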
# [7] = biological target: Mitogen-activated protein kinase 10 (Mus musculus) (UniProt Q61831); test: JNK3 AlphaScreen Assay (AID 530; active = well fitted curve in either direction with a large enough effect, not every such curve was filed as active;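 note: kinase came from lysate of stimulated human HepG2 cells; signal reports phosphorylation of biotinylated GST-cJun 1-79 at Ser73 with 10 µM ATP; % is set by controls: 0 for no effect and ±100 for the full control effect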)
# Summary of the method: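 Compound titrations were preincubated 15 minutes at room temperature with substrate, antibody and pre-activated JNK3-containing HepG2 lysate. Reactions were started with 10 uM ATP and stopped with EDTA-containing bead buffer for AlphaScreen detection.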
# [8] = biological target: Cytochrome P450 3A4 (Homo sapiens) (UniProt P08684); test: qHTS Assay for Inhibitors and Substrates of Cytochrome P450 3A4 (AID 884); note: % is set by controls: 0 for no effect and ±100 for the full control effect; nearly all actives have a fitted effect of over 50% in size
# Summary of the method: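 20 nM human CYP3A4 with 25 uM Luciferin-PPXE (at KM) in 200 mM KPO4, preincubated 10 min with compound; NADPH regeneration started a 60 min RT reaction. Luciferin detected by luminescence, normalized to 57 uM ketoconazole as full inhibition.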
# [9] = biological target: Cytochrome P450 2D6 (Homo sapiens) (UniProt P10635); test: qHTS Assay for Inhibitors and Substrates of Cytochrome P450 2D6 (AID 891); note: potency is the fitted concentration of half-maximal effect; nearly all actives have a fitted effect of over 60% in size
# Summary of the method: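 Human CYP2D6 (5 nM) with 30 uM Luciferin-ME EGE (at Km) in 100 mM KPO4, compound preincubated 10 min, then NADPH regeneration system for 60 min at room temperature. Luciferin read by luminescence; normalized to 1.43 uM quinidine.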
# [10] = biological target: Cytochrome P450 2C19 (Homo sapiens) (UniProt P33261); test: qHTS Assay for Inhibitors and Substrates of Cytochrome P450 2C19 (AID 899); note: potency is the fitted concentration of half-maximal effect; nearly all actives have a fitted effect of over 60% in size
# Summary of the method: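 Reactions contain 5nM enzyme, 10uM Luciferin-H EGE (KM) and 50mM KPO4; compound preincubates 10 min at 37C, NADPH regeneration starts turnover for 60 min. Luminescence after detection reagent gives activity.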
# [11] = Confirmation and Secondary Assay for Modulators of Hemoglobin Beta Chain Splicing at IVS2 654 locus (AID 910);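 note: HeLa cells stably carrying EGFP split by mutant beta-globin IVS2-654 intron; per-well total GFP intensity by laser scanning cytometry after 2-day treatment; % of control where 0% means no effect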
# Summary of the method: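 Readout: per-well total peak green fluorescence (488 nm ex, 500–520 nm em) from objects 5–250 µm, reflecting correct splicing of an EGFP-654 reporter. Compounds were applied for 2 days at 37 °C to overnight-plated HeLa EGFP-654 cells; controls were DMSO and 500 nM IVS2-654 PNA.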
# [12] = Confirmation and Secondary Assay for Modulators of Hemoglobin Beta Chain Splicing at IVS2 705 locus (AID 930);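 note: HeLa cells stably expressing the EGFP-705 splicing reporter; % of control where 0% means no effect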
# Summary of the method: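 Restored EGFP fluorescence after 2-day compound exposure reports splicing correction in IVS2-705 EGFP reporter HeLa cells; positive control was 500 nM splice-blocking PNA oligo. Signal measured as well total peak GFP intensity (488 nm excitation).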
# [13] = qHTS Assay for Lipid Storage Modulators (AID 1519; calls by dose curve); settings: Drosophila S3 cells, BODIPY lipid droplet/cell ratio, laser cytometry, cells loaded with oleic acid
# Summary of the method: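 Cells seeded at 5,000 per well were treated with compounds over a concentration series and loaded with oleic acid (400 uM, as added). Lipid droplet fluorescence (488 nm excitation, 500-530 nm channel) was read by laser-scanning cytometry and normalized to 20 uM Triacsin C.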
# [14] = biological target: Ubiquitin carboxyl-terminal hydrolase 1 (Homo sapiens) (UniProt O94782); test: Inhibitors of USP1/UAF1: Pilot qHTS (AID 504865);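 note: rhodamine fluorescence freed from ubiquitin-rhodamine substrate followed over time; top concentration of the series differs between compounds; % is set by controls: 0 for no effect and ±100 for the full control effect; nearly all actives have a fitted effect of over 35% in size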
# Summary of the method: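 Enzyme-free wells gave the negative control, while test wells held 1nM USP1/UAF1 preincubated with compound for 15 min at room temperature. Ub-Rho at 150nM final started the reaction, and fluorescence at 480/540 nm was recorded kinetically.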
# [15] = P-glycoprotein substrates identified in KB-3-1 adenocarcinoma cell line, qHTS therapeutic library screen (AID 1346986); note: nearly all actives have a fitted effect of over 60% in size;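 note: potency is the fitted concentration of half-maximal effect; potency is for cytotoxicity meaning loss of cell viability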
# Summary of the method: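 Cells seeded 500/well in DMEM/10% FCS; compounds pinned in dose-response; 72 h incubation; CellTiter-Glo added, 5 min, luminescence. KB-8-5-11 run ±tariquidar to test reversal of P-gp resistance.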
# [16] = Primary qHTS for small molecule stabilizers of the endoplasmic reticulum resident proteome: Secreted ER Calcium Modulated Protein (SERCaMP) assay (AID 1508630); note: % is set by controls: 0 for no effect and ±100 for the full control effect
# Summary of the method: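 GLuc-SERCaMP-expressing SH-SY5Y cells, pretreated 16 h with compound, are challenged with thapsigargin to empty ER calcium stores; after 4 h, coelenterazine is added directly to the medium and luminescence is imaged.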
# [17] = biological target: Glutathione peroxidase 1 (Homo sapiens) (UniProt P07203); test: Primary qHTS Assay for Inhibitors of Recombinant Selenoprotein Glutathione Peroxidase 1 (GPX1) (AID 1845191); note: nearly all actives have a fitted effect of over 65% in size
# Summary of the method: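 10 nM GPX1 + cpd, 30 min RT; start w/ 1 mM GSH, 0.5 mM cumene hydroperoxide, 0.5 mM NADPH, 100 nM GR, 0.01% BSA; buffer 50 mM Tris-HCl pH 7.5, 2 mM EDTA, 150 mM NaCl; Fl 340/450, 0 & 15 min.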
# [18] = P-glycoprotein substrates identified in KB-8-5-11 adenocarcinoma cell line, qHTS therapeutic library screen (AID 1346987); note: % is set by controls: 0 for no effect and ±100 for the full control effect; nearly all actives have a fitted effect of over 65% in size
# Summary of the method: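 Steps: plate 500 KB-8-5-11 cells/well in DMEM + 10% FCS (colchicine removed); pin compounds in dose-response; incubate 72 h, 37 degree C, 5% CO2; add CellTiter-Glo, 5 min; read luminescence.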
# [19] = qHTS to identify inhibitors of the type 1 interferon - major histocompatibility complex class I in skeletal muscle: primary screen against the NCATS Mechanism Interrogation Plate v5.0 (MIPE) Libary (AID 1347411); note: potency is the fitted concentration of half-maximal effect; nearly all actives have a fitted effect of over 65% in size
# Summary of the method: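 Luminescence from HiBiT-tagged endogenous HLA-B*08:01 served as the MHC class I read-out. CRISPR-engineered C25cl48 human myoblasts received 4.0 ng/ml IFN-beta plus compound for 24 hrs, with an 11-point, 1:3 series topping at 46 uM final.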
# [20] = Primary qHTS for inhibitors of nuclear receptor binding SET domain protein 2 (NSD2) in an isogenic RCH-ACV NSD2 p.E1099K mutant (9B) (AID 1645876); note: nearly all actives have a fitted effect of over 70% in size; note: potency is the fitted concentration of half-maximal effect
# [21] = Primary qHTS for inhibitors of nuclear receptor binding SET domain protein 2 (NSD2) in an RCH-ACV wild type WT cells (2C) (AID 1645877); note: potency is the fitted concentration of half-maximal effect; nearly all actives have a fitted effect of over 70% in size
# [22] = biological target: Phospholipid hydroperoxide glutathione peroxidase GPX4 (Homo sapiens) (UniProt P36969); test: Primary qHTS Assay for Inhibitors of Recombinant Selenoprotein Glutathione Peroxidase 4 (GPX4) (AID 1845192); settings: outcome: dose series up to 50 µM unless noted; note: % is set by controls: 0 for no effect and ±100 for the full control effect; nearly all actives have a fitted effect of over 65% in size
# Summary of the method: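 NADPH consumption, followed by fluorescence at 340/450 nm between 0 and 15 min, reports GPX4 activity via coupled glutathione reductase (100 nM). Enzyme 200 nM was pre-exposed to compound 30 min; 0.5 mM cumene hydroperoxide and 1 mM GSH served as substrates.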
# [23] = qHTS drug screen for cell cycle checkpoint inhibitors in PARPi-resistant BRCA-mutant ovarian cancer cell lines. (AID 1963452; calls by dose curve); settings: PEO1/OlaR viability, CellTiter-Glo luminescence, 96 h, stronger effect = lower value
# Summary of the method: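 PEO1, PEO4 and PEO1/OlaR ovarian cancer cells, 600 per well, exposed 96 h at 37C to a dilution series. Viability read by CellTiter-Glo luminescence, normalized to DMSO and empty wells; activity summarized as Z-AUC.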
# [24] = biological target: Calcium and integrin-binding protein 1 (Homo sapiens) (UniProt Q99828); test: Primary qHTS for Identification of Calcium Integrin Binding Protein 1 (CIB1) Competitor (AID 1508620)
# Summary of the method: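 CIB1-GST (1 uM final) and compound incubated 15 min at room temperature before adding FITC-alphaIIb peptide tracer (100 nM final). Competition for binding read by fluorescence polarization (ex 480, em 540) after another 15 min at room temperature.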
# Chain of Calcium and integrin-binding protein 1 (Homo sapiens) (Q99828 whole entry, looked up): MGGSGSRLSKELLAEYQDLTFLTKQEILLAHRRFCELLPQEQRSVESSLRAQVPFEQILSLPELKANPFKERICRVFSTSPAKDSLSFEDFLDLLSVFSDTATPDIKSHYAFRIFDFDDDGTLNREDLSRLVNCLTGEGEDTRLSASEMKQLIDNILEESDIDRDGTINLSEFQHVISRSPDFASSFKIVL
# Chain of Glutathione peroxidase 1 (Homo sapiens) (P07203 whole entry, looked up): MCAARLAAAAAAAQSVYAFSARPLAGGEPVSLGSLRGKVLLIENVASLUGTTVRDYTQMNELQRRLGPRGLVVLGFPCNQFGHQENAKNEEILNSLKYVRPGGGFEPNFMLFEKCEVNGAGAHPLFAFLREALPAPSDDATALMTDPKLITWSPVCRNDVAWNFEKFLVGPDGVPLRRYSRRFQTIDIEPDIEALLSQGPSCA
# Chain of Glucocorticoid receptor (Homo sapiens) (P04150 whole entry, looked up, the tested form may be a part): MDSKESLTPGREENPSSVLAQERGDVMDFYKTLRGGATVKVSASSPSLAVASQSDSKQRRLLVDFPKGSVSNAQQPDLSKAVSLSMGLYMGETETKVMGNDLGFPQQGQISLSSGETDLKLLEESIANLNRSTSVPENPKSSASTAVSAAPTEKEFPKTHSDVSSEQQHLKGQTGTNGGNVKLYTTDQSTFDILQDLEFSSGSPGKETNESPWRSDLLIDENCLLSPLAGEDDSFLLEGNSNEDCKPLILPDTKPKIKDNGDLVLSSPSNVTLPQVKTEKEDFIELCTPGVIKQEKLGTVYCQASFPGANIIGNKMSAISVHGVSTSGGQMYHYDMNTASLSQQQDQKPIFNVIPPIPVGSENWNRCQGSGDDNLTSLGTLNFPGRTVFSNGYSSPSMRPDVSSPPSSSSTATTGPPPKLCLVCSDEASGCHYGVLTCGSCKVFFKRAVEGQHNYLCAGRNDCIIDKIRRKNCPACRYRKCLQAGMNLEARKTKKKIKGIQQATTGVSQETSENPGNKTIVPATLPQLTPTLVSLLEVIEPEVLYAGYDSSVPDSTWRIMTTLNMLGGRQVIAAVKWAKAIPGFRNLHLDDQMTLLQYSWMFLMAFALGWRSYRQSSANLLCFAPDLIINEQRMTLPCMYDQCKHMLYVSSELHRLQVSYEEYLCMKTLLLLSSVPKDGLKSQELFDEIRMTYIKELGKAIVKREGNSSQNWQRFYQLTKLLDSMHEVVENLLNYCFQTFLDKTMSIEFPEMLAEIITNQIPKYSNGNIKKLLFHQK
# Chain of Cytochrome P450 1A2 (Homo sapiens) (P05177 whole entry, looked up): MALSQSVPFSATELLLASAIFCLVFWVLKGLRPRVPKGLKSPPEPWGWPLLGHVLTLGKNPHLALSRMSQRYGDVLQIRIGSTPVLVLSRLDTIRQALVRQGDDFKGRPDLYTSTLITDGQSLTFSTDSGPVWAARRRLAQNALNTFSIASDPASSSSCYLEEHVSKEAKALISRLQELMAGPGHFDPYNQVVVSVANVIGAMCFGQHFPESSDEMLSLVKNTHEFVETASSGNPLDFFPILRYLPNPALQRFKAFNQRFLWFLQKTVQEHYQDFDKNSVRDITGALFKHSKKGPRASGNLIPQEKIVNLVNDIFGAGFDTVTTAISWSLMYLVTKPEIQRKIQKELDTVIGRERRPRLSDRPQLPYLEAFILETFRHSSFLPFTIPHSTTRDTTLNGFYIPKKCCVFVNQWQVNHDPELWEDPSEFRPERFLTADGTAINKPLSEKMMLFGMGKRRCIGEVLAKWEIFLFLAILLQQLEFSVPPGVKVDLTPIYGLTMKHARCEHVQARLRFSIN
# Chain of Cytochrome P450 2D6 (Homo sapiens) (P10635 whole entry, looked up): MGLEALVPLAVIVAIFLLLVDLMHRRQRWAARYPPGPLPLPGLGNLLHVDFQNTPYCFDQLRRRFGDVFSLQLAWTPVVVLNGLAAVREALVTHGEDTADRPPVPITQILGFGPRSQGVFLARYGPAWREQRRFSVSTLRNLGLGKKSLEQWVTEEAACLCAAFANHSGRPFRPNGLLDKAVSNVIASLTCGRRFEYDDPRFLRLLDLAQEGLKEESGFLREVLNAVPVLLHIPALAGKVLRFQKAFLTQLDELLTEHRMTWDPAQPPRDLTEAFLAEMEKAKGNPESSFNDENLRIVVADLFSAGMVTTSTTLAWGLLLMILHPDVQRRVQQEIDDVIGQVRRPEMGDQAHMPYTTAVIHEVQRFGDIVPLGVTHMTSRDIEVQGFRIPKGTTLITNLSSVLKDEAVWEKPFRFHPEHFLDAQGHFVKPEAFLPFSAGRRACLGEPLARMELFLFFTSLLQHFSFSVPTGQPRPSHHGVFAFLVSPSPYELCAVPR
# Chain of Ubiquitin carboxyl-terminal hydrolase 1 (Homo sapiens) (O94782 whole entry, looked up): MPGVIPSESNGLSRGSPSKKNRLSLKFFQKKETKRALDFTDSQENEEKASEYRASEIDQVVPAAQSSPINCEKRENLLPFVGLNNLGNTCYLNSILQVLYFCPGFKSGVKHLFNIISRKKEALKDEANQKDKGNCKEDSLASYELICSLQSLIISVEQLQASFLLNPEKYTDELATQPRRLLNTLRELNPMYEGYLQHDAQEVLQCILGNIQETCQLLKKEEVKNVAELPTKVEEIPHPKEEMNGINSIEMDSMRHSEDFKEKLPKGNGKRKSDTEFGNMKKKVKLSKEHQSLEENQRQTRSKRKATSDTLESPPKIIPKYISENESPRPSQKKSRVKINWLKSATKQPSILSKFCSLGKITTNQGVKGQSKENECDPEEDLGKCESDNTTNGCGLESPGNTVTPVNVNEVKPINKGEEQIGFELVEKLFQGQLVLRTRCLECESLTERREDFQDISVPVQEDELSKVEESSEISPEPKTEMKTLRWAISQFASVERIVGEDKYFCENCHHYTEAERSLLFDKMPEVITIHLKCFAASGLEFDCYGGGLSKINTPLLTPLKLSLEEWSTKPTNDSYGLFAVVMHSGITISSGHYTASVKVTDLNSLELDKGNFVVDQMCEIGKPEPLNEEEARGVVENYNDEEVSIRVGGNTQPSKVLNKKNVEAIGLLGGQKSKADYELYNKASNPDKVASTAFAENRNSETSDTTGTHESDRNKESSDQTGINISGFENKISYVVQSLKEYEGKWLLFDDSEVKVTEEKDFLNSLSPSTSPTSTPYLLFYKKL
# Chain of Phospholipid hydroperoxide glutathione peroxidase GPX4 (Homo sapiens) (P36969 whole entry, looked up): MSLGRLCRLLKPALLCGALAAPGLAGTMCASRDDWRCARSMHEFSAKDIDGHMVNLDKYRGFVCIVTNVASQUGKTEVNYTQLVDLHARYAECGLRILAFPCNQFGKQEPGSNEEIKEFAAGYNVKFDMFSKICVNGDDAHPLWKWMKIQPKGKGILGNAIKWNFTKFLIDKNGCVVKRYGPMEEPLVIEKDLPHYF
# Chain of Cytochrome P450 3A4 (Homo sapiens) (P08684 whole entry, looked up): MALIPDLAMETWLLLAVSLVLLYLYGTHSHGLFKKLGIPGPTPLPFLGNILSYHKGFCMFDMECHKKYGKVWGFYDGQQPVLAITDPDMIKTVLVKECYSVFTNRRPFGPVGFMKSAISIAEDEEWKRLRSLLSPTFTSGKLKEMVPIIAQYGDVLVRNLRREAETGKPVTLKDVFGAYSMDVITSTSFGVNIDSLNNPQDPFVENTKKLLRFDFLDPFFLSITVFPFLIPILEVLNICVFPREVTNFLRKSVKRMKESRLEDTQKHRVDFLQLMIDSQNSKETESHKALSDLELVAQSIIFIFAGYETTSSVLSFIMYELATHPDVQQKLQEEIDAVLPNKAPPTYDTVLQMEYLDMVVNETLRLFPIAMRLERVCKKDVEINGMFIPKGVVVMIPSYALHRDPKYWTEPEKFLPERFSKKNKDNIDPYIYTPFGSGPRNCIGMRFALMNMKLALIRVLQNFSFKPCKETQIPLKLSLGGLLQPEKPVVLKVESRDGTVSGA
# Chain of Cytochrome P450 2C19 (Homo sapiens) (P33261 whole entry, looked up): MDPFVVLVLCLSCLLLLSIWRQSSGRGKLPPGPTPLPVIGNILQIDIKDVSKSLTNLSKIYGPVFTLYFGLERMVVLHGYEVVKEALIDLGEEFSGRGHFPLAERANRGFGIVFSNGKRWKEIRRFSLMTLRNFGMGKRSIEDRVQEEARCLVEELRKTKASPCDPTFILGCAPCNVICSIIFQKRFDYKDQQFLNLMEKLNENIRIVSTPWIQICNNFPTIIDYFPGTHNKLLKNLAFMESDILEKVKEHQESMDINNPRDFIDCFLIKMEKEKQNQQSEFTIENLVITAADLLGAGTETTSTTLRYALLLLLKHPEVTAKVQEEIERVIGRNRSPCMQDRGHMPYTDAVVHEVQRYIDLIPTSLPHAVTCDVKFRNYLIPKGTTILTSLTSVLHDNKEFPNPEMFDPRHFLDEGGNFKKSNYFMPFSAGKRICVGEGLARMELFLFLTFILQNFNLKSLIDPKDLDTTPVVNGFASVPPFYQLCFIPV
# Chain of Lysosomal acid glucosylceramidase (Homo sapiens) (P04062 whole entry, looked up): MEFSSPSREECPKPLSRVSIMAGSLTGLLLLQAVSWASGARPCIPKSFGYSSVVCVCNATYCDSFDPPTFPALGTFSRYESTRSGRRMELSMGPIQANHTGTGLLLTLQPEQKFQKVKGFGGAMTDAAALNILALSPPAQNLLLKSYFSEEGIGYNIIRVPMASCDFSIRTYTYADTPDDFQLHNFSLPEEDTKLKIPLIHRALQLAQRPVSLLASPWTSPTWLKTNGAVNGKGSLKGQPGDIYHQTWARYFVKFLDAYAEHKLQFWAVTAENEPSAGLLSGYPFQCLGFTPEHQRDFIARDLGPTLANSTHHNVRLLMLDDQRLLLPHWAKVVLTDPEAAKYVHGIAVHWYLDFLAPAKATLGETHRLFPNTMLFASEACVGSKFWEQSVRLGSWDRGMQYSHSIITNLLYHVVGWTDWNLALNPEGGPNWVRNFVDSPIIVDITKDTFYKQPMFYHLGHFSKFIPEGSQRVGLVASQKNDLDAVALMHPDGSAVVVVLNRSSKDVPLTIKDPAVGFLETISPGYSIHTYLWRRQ
structure (smiles),measurement,setting,value
c1csc(CNc2ncnc3ccc(-c4ccc5c(c4)OCO5)cc23)c1,Potency,[1],> 11.4 µM (inactive)
same,Potency,[2],0.398 µM (active)
same,"activity change, negative = inhibition",[3],5.05% (inactive)
same,"activity, negative = inhibition",[4],-12.1% (inactive)
same,Potency,[5],> 46 µM (inactive)
same,Potency,[6],> 46 µM (inactive)
same,Potency,[7],inactive
same,Potency,[8],inactive
same,Potency,[9],0.398 µM (active)
same,Potency,[10],3.98 µM (active)
same,outcome,[11],inactive
same,outcome,[12],inactive
same,"activity change, negative = inhibition",[13]; at 57.5 µM (top of the series),9.51% (inactive)
same,max response,[13]; measured here: cell count channel max response,14.3%
same,max response,[13]; measured here: lipid channel max response,25.9%
same,Potency,[14],inactive
same,Potency,[15],11.6 µM (active)
same,Potency,[16],inactive
same,Potency,[17],inactive
C[n+]1cc(NC(=O)c2cccc(C(=O)Nc3cc4ccccc4[n+](C)c3)n2)cc2ccccc21,Potency,[15],16.4 µM (active)
same,Potency,[18],inactive
same,Potency,[17],inactive
Cn1cc(-c2cc(Oc3cc(F)c(NC(=O)C4(C(=O)Nc5ccccc5)CC4)cc3F)ccn2)cn1,Potency,[15],18.4 µM (active)
same,Potency,[19],29.4 µM (active)
same,Potency,[20],9.34 µM (active)
same,Potency,[21],13.2 µM (active)
same,Potency,[17],inactive
same,Potency,[22],inactive
same,Z-AUC,[23],0.797 (inactive)
same,Z-AUC,[23]; measured here: PEO1 parental Z-AUC,-0.238
same,Z-AUC,[23]; measured here: PEO4 Z-AUC,0.178
Cc1ccc(NS(=O)(=O)c2cc3c(cc2F)NC(=O)CC3)cc1Cl,Potency,[15],inactive
same,outcome,[24],inactive
same,Potency,[20],inactive
same,Potency,[17],inactive
